# Assay outcomes as filed in PubChem BioAssay.
# ugtP null kill: growth inhibition of ugtP-null S. aureus, primary screen, RN4220 ugtP deletion, OD600; 16 h; actives 0.54% (n = 330,000); growth inhibition, % (test concentration not listed); AID 1259309, 2017; in the data active = growth inhibition above about 68%;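 also: plate controls were untreated wells for no effect and antibiotic for full effect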
# Vc quorum ag: inducers of Vibrio cholerae quorum light production without autoinducers, primary screen, BH1578 luxS cqsA deficient, single point; actives 0.16% (n = 350,000); AID 588436, 2011; V. cholerae BH1578 lux reporter, luminescence, 6 h; activation, % at 18.7 µM; in the data active = activation mostly above about 9.7%, no sharp cut-off
# RN4220 kill: growth inhibition of S. aureus RN4220, primary screen, OD600; 16 h; inhibition, % (concentration not given with the values); actives 0.33% (n = 330,000); AID 1259311, 2017; in the data active = inhibition above about 85%;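 also: plate controls were untreated cells for no effect and reference antibiotic for full effect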
# TcdB inh: TcdB glycohydrolase inhibitors, primary screen, biochemical, single point, plate reader | actives 0.24% (n = 350,000) | Toxin B (Clostridioides difficile), P18177 | inhibition, % at 9.99 µM | TcdB glycohydrolase enzymatic assay; in the data active = inhibition above about 10%
# Starred values were filed as active, the others as inactive; i = inactive; . = no result given. An excerpt weighted towards active compounds, which were near 0.67% of everything screened.
SMILES,ugtP null kill,Vc quorum ag,RN4220 kill,TcdB inh
CC(C)(C)C1CCC(=O)N(C(CSc2ccc(Br)cc2)Cc2ccccc2)CC1 (stereo not given),2,.,0,.
Cn1c(=O)n(N=Cc2ccccc2)c2ccccc21,4,.,5,.
CC(C)Cn1c(=O)c(C(=O)NN=Cc2cccc(F)c2)c(O)c2ccccc21,99*,.,100*,.
CCOc1ccc(Cc2c(Cl)nc(SC)nc2N(C)C)cc1,93*,0,-7,0
CCCCNC(=O)c1sc(=S)n2c1[nH]c(=O)c1ccccc12,82*,-3,74,.
Nc1c(-c2ccccc2)nc(Cl)nc1-c1ccccc1,8,i,2,.
Cc1ccc(C2(c3ccc(C)cc3)CC2C(=O)Nc2ccc([N+](=O)[O-])cc2O)cc1 (stereo not given),100*,0,101*,.
NC1=NC[C@@H](CC2CCCCC2)N1CCc1cc(C(F)(F)F)cc(C(F)(F)F)c1,100*,0,100*,.
CCN(C(=O)CN1C(=O)NC2(CCC(C)CC2)C1=O)C1CCCCC1 (stereo not given),.,i,.,14*
CCCCCc1ccc(OCCCC[n+]2cccc(C)c2)c(CCCCC)c1,.,0,.,4
CCOc1ccc(CCNC(=O)c2ccc(CS(=O)Cc3cccc(Cl)c3)o2)cc1 (stereo not given),96*,0,-6,3
COC(=O)[C@@]1(Cc2ccc(F)cc2)C2c3cc(C(=O)N(C)C)n(CCc4ccccn4)c3CC2CN1C(=O)c1ccccc1 (stereo not given in full),5,.,4,.
Cc1ccc(NS(=O)(=O)c2ccc3c(c2)NC(=O)CCS3)c(C)c1,96*,0,98*,-2
CC(C)(C)c1ccc(NC(=O)COC(=O)c2ccc([N+](=O)[O-])s2)cc1,100*,1,83,.
CC(=O)c1cccc(NC(=O)COC(=O)COc2ccc(Cl)cc2)c1,-1,0,-1,0
NC(=NOC(=O)c1cccc2ccccc12)c1ccc(Br)cc1,-1,.,-7,.
COC(=O)C1=C(c2ccc(-c3ccccc3)c(F)c2)CC2CCC1N2C(=O)NCc1ccc(F)cc1 (stereo not given),-10,.,0,.
COc1ccc(NC(=O)/C(Cl)=C(/Cl)S(=O)(=O)Cc2ccc(C)cc2)cn1,98*,0,37,.
CC(=NNC(=O)c1ccn(C)n1)c1ccc(NC(=O)C2CCCC2)cc1,2,.,3,.
O=C(NC(=S)Nc1ccccc1N1CCCCC1)c1ccc(F)cc1Cl,91*,i,-13,0
Cc1cc(C)cc(NS(=O)(=O)c2cccs2)c1,-7,i,7,4
CCC(C)Sc1cc(-c2nc3ccccn3c2NC2CCCCC2)ccc1OC (stereo not given),99*,-7,100*,-1
O=C(Nn1c(SCc2ccc(F)cc2)nc2ccsc2c1=O)c1ccccc1,76,0,83*,.
O=S(=O)(c1ccccc1)[C@@]1(c2ccccc2)CC2ON=C(c3cccc(Br)c3)C2C1 (stereo not given in full),10,.,-8,.
COc1cc(/C=N/n2nnnc2N)ccc1OC(C)=O,.,240*,.,0
SMILES,ugtP null kill,Vc quorum ag,RN4220 kill,TcdB inh
CC(C)C1O/C(=N/C(=O)Nc2ccc(Cl)c(Cl)c2)NC1=O (stereo not given),100*,.,100*,.
O=C(NC(=S)Nc1ccc(N2CCOCC2)cc1)c1ccccc1,46,0,4,23*
CCc1nnc(NC(=O)c2nn(-c3ccccc3)nc2C)s1,0,0,1,-10
CCN(C[C@H]1N[C@@](Cc2ccccc2)(C(=O)OC)[C@H]2C(=O)N(Cc3ccccc3)C(=O)[C@@H]12)C(=O)Nc1ccc(C(F)(F)F)cc1,100*,-1,100*,0
CCOCC(=O)Nc1cc(Cl)ccc1C,6,0,9,10*
Cc1ccc(NC(=S)NN=Cc2c(C)[nH]c3ccccc23)cc1,88*,.,92*,.
CC(Oc1ccccc1)C(=O)Nc1nc(-c2ccncc2)cs1 (stereo not given),-6,i,0,0
O=C(CSc1nc2ccccc2[nH]1)Nc1nc(-c2cccc(Br)c2)cs1,99*,0,99*,0
COc1ccc2c(Cl)c(C(=O)NN=Cc3ccncc3)sc2c1,-2,.,-1,.
Cc1cc(C)c2c(N)c(C(=O)c3ccc(Br)cc3)oc2n1,81,0,93*,1
Cc1ccc(-c2nnc(-c3ccccc3)c(-c3ccccc3)n2)cc1,92*,-1,-8,0
O=C1NC(Cc2ccccc2)C(=O)N2C1C[C@]1([C@]34CC5C(=O)NC(Cc6ccccc6)C(=O)N5C3Nc3ccccc34)c3ccccc3NC21 (stereo not given in full),-8,.,-1,.
COc1ccc(S(=O)(=O)N2CCCC2C(=O)Nc2ccc(C)cc2)cc1 (stereo not given),13,0,2,.
CCCCn1nnnc1NCc1cccs1,10,0,3,0
CN(C)c1ccc(/C=C/c2ccc3ccccc3[n+]2C)cc1,95*,i,97*,.
CCC(C)(C)c1ccc(OCCCC[n+]2ccccc2)c(C(C)(C)CC)c1,100*,-2,101*,5
COC(=O)C1=C(c2cc3ccccc3s2)CC2CCC1N2C(=O)N1CCOCC1 (stereo not given),-4,.,9,.
CCOc1ccc(-n2c(C)cc(C=NNC(=O)C(N)=O)c2C)cc1,-3,.,-1,.
O=C(C=CNc1ccc(F)cc1)c1ccco1,-12,.,13,.
CC(=CC(=O)c1ccccc1)Nc1ccc2c(c1)OCO2,-6,.,10,.
CCOc1ccc2nc(NC(=O)c3ccc(OC)c(S(=O)(=O)N4CCOCC4)c3)sc2c1,-14,44*,9,.
O=C(O)c1ccc2c3c(cccc13)C(=O)N(c1cccc3ccccc13)C2=O,6,i,3,-1
O=C(Nc1ccc(S(=O)(=O)N2CCCCCC2)cc1)c1ccco1,-1,-2,7,.
CC(C)OC(=O)c1nnn(-c2nonc2N)c1CN1CCc2ccccc2C1,1,5,5,.
COc1cc(C=O)ccc1OCCOCCOc1ccc(Cl)cc1,5,5,1,.
SMILES,ugtP null kill,Vc quorum ag,RN4220 kill,TcdB inh
O=C(NN=Cc1ccc(F)cc1)c1ccc(Br)cc1,1,.,1,.
Cc1ccc(S(=O)(=O)Nc2cccnc2Oc2ccc(Cl)cc2)cc1,-3,i,4,14*
CCC(=O)N1CC[C@@H]2[C@@H](CO)N(C)c3ccc(-c4ccccc4)cc3[C@@H]21,.,.,.,21*
C=CCc1cc(C=O)cc(OC)c1OCc1ccc(Cl)cc1,86*,i,-4,.
O=C(C[n+]1cc(-c2ccc(Cl)cc2)n2c1CCC2)N1c2ccccc2Sc2ccccc21,-14,i,11,.
CC1(C)S[C@@H]2[C@H](NC(=O)C(NC(=O)N3CCNC3=O)c3ccccc3)C(=O)N2[C@H]1C(=O)O (stereo not given in full),100*,i,100*,-11
